Results as given in PubChem BioAssay (NCATS).
Inconclusive results are not listed. The source made the active and inactive calls. The call rests on the fitted dose curve; in most records, active means well fitted cell-killing curve with a large enough effect; inconclusive means small, poorly fitted or top-dose-only effect, or effect the other way; inactive means flat fitted curve, though single readings scatter.

Each compound was assayed on Es-2 (assay: Primary qHTS to identify gynecologic anti-cancer compounds using libraries of approved drugs and bioactive compounds (AID 1345084; further: nearly all actives have a fitted effect of over 55% in size)). Conditions: Gynecologic cancer cell panel viability, ATPlite luminescence, 48 h; series mostly up to 57.5 µM; activity change, negative = cytotoxicity: at the top concentration.
How it was run: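 ATP-based viability (ATPlite), 1,000 cells/well, 16 h pre-incubation, 48 h compound at 37 C, 5% CO2, 15 min RT before read.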
On the % scale 0 is the no-effect control and ±100 the full control effect.

| Compound | activity change, negative = cytotoxicity |
| --- | --- |
| CC(=O)OCC(=O)O[C@@H]1[C@H]2[C@@H](OC(=O)c3ccccc3)[C@@H](C)C[C@]2(O)[C@H](OC(C)=O)C2(C)[C@H]3CC(C)(C)C(=O)[C@@H]3CC1(OC(C)=O)[C@@H]2OC(C)=O (some centres undefined) | 7.39% [at 25.3 µM] (inactive) |
| CC1(O)CCC2C(C(=O)O)=COC(OC3OC(CO)C(O)C(O)C3OC(=O)/C=C/c3ccc(O)cc3)C21 (centres undefined) | 5.8% [at 25.3 µM] (inactive) |
| CC(=O)NC(CCC(=O)O)C(=O)NCCc1ccc(O)cc1 (centres undefined) | 1.43% (inactive) |
| COC(=O)C1C(c2ccc(O)cc2)C(C(=O)OC)C1c1ccc(O)cc1 (centres undefined) | 0.0557% [at 38.5 µM] (inactive) |
| C=C(C)C(=O)O[C@H]1C[C@@](C)(OC(C)=O)[C@@]2(O)CC[C@@](C)(O)[C@H](OC(C)=O)[C@@]23OC(=O)C(COC)=C13 | 3.79% [at 25.3 µM] (inactive) |
| CC1(C)CC(=O)N(CCCCN2CCN(c3ncccn3)CC2)C(=O)C1 | 3.03% (inactive) |
| COc1ccc2c(c1)OC[C@]1(O)c3cc4c(cc3O[C@H]21)OCO4 | -2.51% [at 38.5 µM] (inactive) |
| CC(CCC1(O)OC2CC3C4CCC5CC(O[C@@H]6O[C@H](CO)[C@@H](O)[C@H](O)[C@H]6O[C@@H]6OC[C@@H](O)[C@H](O)[C@H]6O)C(O)CC5(C)C4CCC3(C)C2C1C)CO[C@@H]1O[C@H](CO)[C@@H](O)[C@H](O)[C@H]1O (some centres undefined) | -0.82% [at 11.6 µM] (inactive) |
| COc1cc(CCc2ccccc2)c(C(=O)O)c2c1CC(C(C)(C)O)O2 (centres undefined) | -0.954% [at 38.5 µM] (inactive) |
| CCCC1=CC2=C(CO1)C(=O)C(C)(OC(=O)c1c(C)cc(OC)cc1O)C(O)C2 (centres undefined) | 1.93% [at 25.3 µM] (inactive) |
| C[C@@H]1O[C@@H](O[C@@H]2[C@@H](O)[C@H](O[C@@H]3[C@@H](O)[C@@H](O)[C@H](O[C@H]4[C@H](OC(=O)[C@]56CCC(C)(C)C[C@H]5C5=CCC7[C@@]8(C)C[C@H](O)[C@H](O[C@@H]9O[C@@H](C)[C@H](O)[C@@H](O)[C@H]9O)[C@@](C)(CO)C8CC[C@@]7(C)[C@]5(C)C[C@H]6O)O[C@H](C)[C@H](O)[C@@H]4O)O[C@H]3C)OC[C@H]2O)[C@H](O)[C@H](O)[C@H]1O (some centres undefined) | -4.41% [at 6.55 µM] (inactive) |
| CCS(=O)(=O)N1CCC([C@@H](C)n2c(C)c(C(=O)NCc3c(OC)cc(C)[nH]c3=O)c3ccccc32)CC1 | 4.61% (inactive) |
| C/C=C1\[C@H](O[C@@H]2O[C@H](CO)[C@@H](O)[C@H](O)[C@H]2O)OC=C(C(=O)OC)[C@H]1CC(=O)OC | -2.48% [at 25.3 µM] (inactive) |
| O=C(O[C@H]1[C@@H]2C[C@@H]3OC[C@@](O)([C@H]2[C@H](O[C@@H]2O[C@H](CO)[C@@H](O)[C@H](O)[C@H]2O)O3)[C@@H]1O)c1ccccc1 | -0.636% [at 25.3 µM] (inactive) |
| CC1CCC2C(C)(C)C(O)CCC2(C)C12Cc1c(O)cc3c(c1O2)C(N)=NC3 (centres undefined) | -0.56% [at 38.5 µM] (inactive) |
| C=CC(C)(C)O[C@@H]1O[C@H](CO[C@@H]2OC[C@](O)(CO)[C@H]2O)[C@@H](O)[C@H](O)[C@H]1O | 1.96% [at 38.5 µM] (inactive) |
| CCCC(N[C@@H](C)C(=O)N1[C@H](C(=O)O)C[C@@H]2CCCC[C@@H]21)C(=O)OCC (some centres undefined) | 5.53% (inactive) |
| O=C(O)c1ccc(CCCc2ccc(OCCc3ccc(F)cc3)cc2)o1 | 6.01% (inactive) |
| Cc1[nH]cnc1C1CCN(c2nc3cccc4c3n2CCC4=O)CC1 | -0.966% (inactive) |
| C[C@@H]1O[C@@H](O[C@@H]2[C@@H](O)[C@H](O[C@@H]3[C@@H](O)[C@@H](O)[C@H](O[C@H]4[C@H](OC(=O)[C@]56CCC(C)(C)C[C@H]5C5=CCC7[C@@]8(C)C[C@H](O)[C@H](O[C@@H]9O[C@H](C(=O)O)[C@@H](O)[C@H](O)[C@H]9O)[C@@](C)(CO)C8[C@H](O)C[C@@]7(C)[C@]5(C)CC6)OC[C@H](O)[C@@H]4O)O[C@H]3C)OC[C@H]2O)[C@H](O)[C@H](O)[C@H]1O (some centres undefined) | 7.07% [at 6.55 µM] (inactive) |

| Compound | activity change, negative = cytotoxicity |
| --- | --- |
| CC1(C)CC2C(O)C3=C(CC(C)(O)C2C1)C(=O)OC3O (centres undefined) | 3.13% (inactive) |
| CC(C)=CC/C=C(/C)[C@H]1CC[C@]2(C)[C@@H]1[C@H](O)CC1[C@@]3(C)CC[C@H](O)C(C)(C)[C@@H]3[C@@H](O[C@@H]3O[C@H](CO)[C@@H](O)[C@H](O)[C@H]3O[C@@H]3O[C@@H](C)[C@H](O)[C@@H](O)[C@H]3O)C[C@]12C (some centres undefined) | 0.109% [at 25.3 µM] (inactive) |
| O=C(/C=C/c1ccc(O)cc1)OCC1=C[C@@H](O)[C@@H]2C=CO[C@@H](O[C@@H]3O[C@H](CO)[C@@H](O)[C@H](O)[C@H]3O)[C@H]12 | 13.1% [at 25.3 µM] (inactive) |
| O=C(O[C@H]1[C@@H]2C=CO[C@@H](O[C@@H]3O[C@H](CO)[C@@H](O)[C@H](O)[C@H]3O)[C@@H]2[C@@]2(CO)O[C@@H]12)c1ccc(O)c(O)c1 | 2.7% [at 25.3 µM] (inactive) |
| O=C(O)C[C@H]1CCC(=O)[C@@H]1C/C=C\CCOC1OC(CO)C(O)C(O)C1O (some centres undefined) | -7.28% [at 38.5 µM] (inactive) |
| CC(=O)OC1C(O)C(C)=C(CCC(C)CC(=O)O)C2(C)CCCC(C)(C)C12 (centres undefined) | 6.09% [at 38.5 µM] (inactive) |
| Cc1ncc([N+](=O)[O-])n1CC(O)CN1CCOCC1 (centres undefined) | 3.51% (inactive) |
| COc1cc2c(cc1O)C1(Cc3ccc4c(c3C1=O)OCO4)N(C)CC2 (centres undefined) | -2.38% [at 38.5 µM] (inactive) |
| COC(=O)[C@H](CC1C=NC=N1)NCC12CC3CC(CC(C3)C1)C2 (some centres undefined) | 8% (inactive) |
| CCOC(=O)c1ccc(N(C)c2csc(-c3ccccc3)n2)cc1 | 7.06% (inactive) |
| C/C1=C\C[C@H](O[C@@H]2O[C@H](CO)[C@@H](O)[C@H](O)[C@H]2O)/C(C)=C/[C@H]2OC(=O)[C@H](C)[C@@H]2CC1 | -1.05% [at 25.3 µM] (inactive) |
| COc1ccc(C(=O)O[C@H]2CC(C)=CC[C@@]3(C)[C@@H](OC(C)=O)C[C@@](O)(C(C)C)[C@H]23)cc1 | -2.12% [at 25.3 µM] (inactive) |
| CC/C=C\C[C@H]1C(=O)C=C[C@@H]1CCCCCCCC(=O)O | 0.458% (inactive) |
| CC1CC(=O)C2=C(O1)OC1(C)CCC3C(C)(C)C=CC(=O)C3(C)C1C2 (centres undefined) | 0.193% [at 38.5 µM] (inactive) |
| CC1(CO)CC2C(O)C(=O)C3(CO)CC3(C)C2C1 (centres undefined) | -3.12% (inactive) |
| CCn1nnnc1NCc1ccc(C(C)C)cc1 | 2.41% (inactive) |
| CCNC(=O)CCC/C=C\C[C@@H]1[C@@H](/C=C/C(O)CCc2ccccc2)[C@@H](O)C[C@@H]1O (some centres undefined) | -0.846% (inactive) |
| CN[C@@H]1[C@@H](O)[C@@H](O[C@@H]2[C@@H](O)[C@H](O[C@H]3O[C@H](CN)[C@@H](O)[C@H](O)[C@H]3O)[C@@H](N)C[C@H]2NC(=O)[C@@H](O)CN)OC[C@]1(C)O | 8.22% (inactive) |
| CC1(C)OC(=O)C(OCC2CC2)=C1c1ccc(S(C)(=O)=O)cc1 | -2.55% (inactive) |
